Measured values as given in PubChem BioAssay.
Results filed as inconclusive are left out. Active and inactive are the calls of the source.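 How the source made its calls, unless noted: active means GFP response, as percent of the DMSO control, above the screen-wide mean plus 3 SD, about 139; inconclusive means no response measured because the compound's own fluorescence interfered; inactive means the rest.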

Assays:
[1] = yeast TOR pathway RPL19A-GFP modulators, primary screen, cell-based, S. cerevisiae, multiplex flow cytometry (AID 1862; in the data active means percent of DMSO control GFP below about 86%;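 further: lower values mimic rapamycin by blocking the RPL19A rise seen in DMSO cells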); conditions: S. cerevisiae RPL19A-GFP strain, flow cytometry fluorescence, 3 h; at 10 µM; stronger effect = lower value
[2] = modulators of MEP2-GFP levels in yeast, primary screen, S. cerevisiae, multiplex flow cytometry (AID 1867);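 further: median GFP channel fluorescence of barcode-gated MEP2-GFP cells measured by flow cytometry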; conditions: S. cerevisiae MEP2-GFP strain, 3 h, at 10 µM, stronger effect = higher value, 100% means same as DMSO wells
[3] = modulators of CIT2-GFP expression in yeast, primary screen, S. cerevisiae, GFP fusion, multiplex flow cytometry (AID 1870;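 active means percent response above a set limit, the screen-wide mean plus 3 SD, cut at about 130% in these data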;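 further: barcoded CIT2-GFP strain pooled with four other GFP strains with rapamycin as positive control; median GFP fluorescence per well over plate mean of DMSO wells so 100% = DMSO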); conditions: 3 h, at 10 µM, stronger effect = higher value
[4] = modulators of LAP4-GFP expression in yeast, primary screen, S. cerevisiae, multiplex flow cytometry (AID 1873;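 active means GFP signal, as percent of the solvent control, above the screen mean plus 3 SD, about 149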); conditions: 3 h, at 10 µM, stronger effect = higher value
[5] = modulators of AGP1-GFP expression in yeast TOR pathway, primary screen, cell-based, multiplex flow cytometry, S. cerevisiae (AID 1887;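 active means GFP signal above the screen-wide mean plus 3 SD, that is over about 124.5% of the solvent control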;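 further: AGP1-GFP fusion strain of S. cerevisiae within a five-strain barcoded multiplex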); conditions: 3 h, at 10 µM, stronger effect = higher value
[6] = inhibitors of CD8+ T cell-vesicle binding, pilot screen, LFA-1/ICAM-1 modulator project, MLPCN validation set, flow cytometry (AID 2523;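 active means response below a set limit, under 55% cells CD8-positive and vesicle-bound, and CD8 cells' 90th-percentile brightness under 279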;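 on vesicle binding response: mean PE anti-B7-1 fluorescence of CD8+ cells relative to row control; 100% = QL9-loaded vesicles with DMSO vehicle in the same plate row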); conditions: 2C mouse CD8+ T cells, at 7 µM, stronger effect = lower value; double positive events: measured here: CD8+/vesicle+ event percentage
[7] = target: Integrin beta-1 (Homo sapiens) + Integrin alpha-4 (Homo sapiens) (UniProt P13612+P05556); experiment: inhibition of HUTS-21 binding to VLA-4, pilot screen, VLA-4 allosteric modulator project, U937 cells, HUTS-21 mAb, flow cytometry, validation set (AID 2674;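 active means inhibition above 50%, about 3 SD of the validation set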;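 further: antibody binding induced by the VLA-4 ligand LDV present at three times its Kd; 0% = LDV ligand with antibody and no compound and 100% = antibody without LDV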); conditions: HUTS-21 LIBS mAb binding, at 6.7 µM, stronger effect = higher value, binding induced by LDV ligand
Integrin beta-1 (Homo sapiens) + Integrin alpha-4 (Homo sapiens), sequence (P05556 whole entry, looked up): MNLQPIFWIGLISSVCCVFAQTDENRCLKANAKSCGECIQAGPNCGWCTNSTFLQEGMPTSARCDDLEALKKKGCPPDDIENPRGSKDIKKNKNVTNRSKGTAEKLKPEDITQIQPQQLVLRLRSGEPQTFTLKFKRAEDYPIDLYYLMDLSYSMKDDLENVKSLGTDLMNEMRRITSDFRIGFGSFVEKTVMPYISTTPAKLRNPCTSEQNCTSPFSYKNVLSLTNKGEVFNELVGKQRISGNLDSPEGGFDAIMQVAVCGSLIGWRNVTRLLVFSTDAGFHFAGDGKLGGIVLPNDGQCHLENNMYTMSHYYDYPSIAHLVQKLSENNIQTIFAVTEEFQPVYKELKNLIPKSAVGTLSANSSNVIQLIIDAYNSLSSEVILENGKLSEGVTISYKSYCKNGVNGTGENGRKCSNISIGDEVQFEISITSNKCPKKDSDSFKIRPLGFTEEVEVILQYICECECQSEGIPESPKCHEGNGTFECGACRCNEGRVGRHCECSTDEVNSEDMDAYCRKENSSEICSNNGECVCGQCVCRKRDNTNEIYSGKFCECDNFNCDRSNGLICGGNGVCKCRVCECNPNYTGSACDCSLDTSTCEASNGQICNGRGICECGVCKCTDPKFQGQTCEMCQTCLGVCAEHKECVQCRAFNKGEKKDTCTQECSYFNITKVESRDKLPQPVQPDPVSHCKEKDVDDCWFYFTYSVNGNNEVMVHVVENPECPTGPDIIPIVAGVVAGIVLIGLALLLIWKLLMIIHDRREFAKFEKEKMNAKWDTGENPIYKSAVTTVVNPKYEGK
Integrin beta-1 (Homo sapiens) + Integrin alpha-4 (Homo sapiens), sequence (P13612 whole entry, looked up): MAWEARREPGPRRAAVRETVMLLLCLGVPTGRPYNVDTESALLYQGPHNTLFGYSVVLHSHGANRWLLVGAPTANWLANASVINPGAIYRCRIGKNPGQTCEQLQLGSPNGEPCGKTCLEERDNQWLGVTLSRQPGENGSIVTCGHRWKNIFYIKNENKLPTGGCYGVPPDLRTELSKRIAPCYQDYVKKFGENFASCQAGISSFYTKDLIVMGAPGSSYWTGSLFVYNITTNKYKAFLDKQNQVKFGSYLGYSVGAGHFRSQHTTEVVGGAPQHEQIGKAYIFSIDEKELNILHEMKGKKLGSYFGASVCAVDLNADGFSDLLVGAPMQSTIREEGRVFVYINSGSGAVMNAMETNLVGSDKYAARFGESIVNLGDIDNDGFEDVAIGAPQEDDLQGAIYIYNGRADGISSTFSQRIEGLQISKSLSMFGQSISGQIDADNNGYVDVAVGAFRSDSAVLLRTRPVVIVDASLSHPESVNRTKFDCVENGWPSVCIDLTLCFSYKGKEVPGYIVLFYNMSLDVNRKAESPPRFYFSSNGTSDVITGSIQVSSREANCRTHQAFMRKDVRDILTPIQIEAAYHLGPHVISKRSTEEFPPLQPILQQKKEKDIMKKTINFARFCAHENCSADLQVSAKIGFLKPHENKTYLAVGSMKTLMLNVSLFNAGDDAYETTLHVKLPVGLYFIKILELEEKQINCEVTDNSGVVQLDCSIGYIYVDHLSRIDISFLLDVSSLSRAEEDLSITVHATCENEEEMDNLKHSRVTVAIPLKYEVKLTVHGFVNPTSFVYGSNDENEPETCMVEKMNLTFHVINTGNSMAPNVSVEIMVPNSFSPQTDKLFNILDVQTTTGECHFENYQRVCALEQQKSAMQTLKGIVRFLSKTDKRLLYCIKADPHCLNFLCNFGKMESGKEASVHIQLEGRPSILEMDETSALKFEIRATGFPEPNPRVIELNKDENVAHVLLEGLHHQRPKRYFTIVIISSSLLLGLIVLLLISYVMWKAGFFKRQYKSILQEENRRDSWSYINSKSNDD

[8] = superoxide lowering in aged yeast cells, pilot screen, validation compound set (AID 2706;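 active means superoxide response below 65% of plate, a cut near 3 SD across the whole screen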;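 further: yeast exposed to compound for one week at 30 degrees C before staining; 100% = mean of all compound wells on the same plate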); conditions: S. cerevisiae aging, superoxide DHE fluorescence; at 10 µM; stronger effect = lower value
[9] = target: Beta-adrenergic receptor kinase 1 (Homo sapiens) (UniProt P25098); experiment: GRK2 binders displacing RNA aptamer, biochemical, validation, human GRK2, bead flow cytometry (AID 488806;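 active means aptamer binding inhibition above 30%, about 3 SD of noise from non-fluorescent compounds; inactive means inhibition at or below 30%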); conditions: bead-bound GRK2, FAM-aptamer displacement, at 10 µM, stronger effect = higher value
Beta-adrenergic receptor kinase 1 (Homo sapiens), sequence (P25098 whole entry, looked up): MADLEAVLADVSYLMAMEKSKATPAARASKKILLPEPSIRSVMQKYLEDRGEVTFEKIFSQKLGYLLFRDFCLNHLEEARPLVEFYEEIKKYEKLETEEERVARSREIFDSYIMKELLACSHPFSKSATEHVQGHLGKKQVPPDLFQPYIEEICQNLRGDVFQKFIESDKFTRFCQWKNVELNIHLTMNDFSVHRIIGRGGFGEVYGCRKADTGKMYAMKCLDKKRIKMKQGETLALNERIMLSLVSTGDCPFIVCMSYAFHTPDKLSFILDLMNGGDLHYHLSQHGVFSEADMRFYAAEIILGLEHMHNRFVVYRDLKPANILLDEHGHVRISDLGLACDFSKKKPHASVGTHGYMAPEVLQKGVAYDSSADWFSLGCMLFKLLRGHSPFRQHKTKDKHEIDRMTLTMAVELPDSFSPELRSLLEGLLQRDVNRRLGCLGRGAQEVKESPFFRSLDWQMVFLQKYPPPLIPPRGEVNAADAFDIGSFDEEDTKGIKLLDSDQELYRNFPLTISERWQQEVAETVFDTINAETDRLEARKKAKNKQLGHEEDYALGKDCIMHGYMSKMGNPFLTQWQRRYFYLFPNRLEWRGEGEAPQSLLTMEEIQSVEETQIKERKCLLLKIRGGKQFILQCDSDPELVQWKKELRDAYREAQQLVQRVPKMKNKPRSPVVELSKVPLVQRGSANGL

[10] = target: Beta-2 adrenergic receptor (Homo sapiens) (UniProt P07550); experiment: beta2AR agonists driving receptor internalization, pilot screen, cell-based, FAP fluorogen, flow cytometry, validation set (AID 504459;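 active means percent response above 42, roughly 3 SD of non-fluorescent test compounds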;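 further: agonist-driven loss of surface beta2AR via internalization measured by FAP dye flow cytometry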); conditions: Am2.2-beta2AR cells, FAP surface receptor flow cytometry; at 10 µM; stronger effect = higher value
Beta-2 adrenergic receptor (Homo sapiens), sequence (P07550 whole entry, looked up): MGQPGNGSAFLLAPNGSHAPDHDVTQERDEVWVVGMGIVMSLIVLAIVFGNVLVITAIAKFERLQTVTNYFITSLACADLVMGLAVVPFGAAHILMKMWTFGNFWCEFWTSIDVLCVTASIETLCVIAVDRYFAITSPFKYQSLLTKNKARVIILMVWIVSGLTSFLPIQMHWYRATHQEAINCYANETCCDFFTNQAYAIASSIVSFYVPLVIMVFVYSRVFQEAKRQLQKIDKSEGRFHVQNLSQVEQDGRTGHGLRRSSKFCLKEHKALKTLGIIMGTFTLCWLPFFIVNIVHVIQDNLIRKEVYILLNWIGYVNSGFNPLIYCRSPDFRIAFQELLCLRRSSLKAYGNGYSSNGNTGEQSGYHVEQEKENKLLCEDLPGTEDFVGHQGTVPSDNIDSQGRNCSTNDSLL

[11] = target: AP-2 complex subunit beta (Homo sapiens) (UniProt P63010); experiment: inhibitors of arrestin peptide binding to AP2, pilot screen, biochemical, validation set, GST-AP2 beads, flow cytometry (AID 504541;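 active means inhibition above 54%, about 3 SD of non-fluorescent compounds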;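 further: AP2 carries R879A mutation and is captured from E. coli lysate; bead-bound FITC arrestin peptide fluorescence measuring arrestin peptide binding to AP2; 0% = DMSO wells and 100% = excess unlabeled arrestin peptide control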); conditions: FITC arrestin peptide, at 10 µM, stronger effect = higher value, AP2 beta2 appendage fragment, R879A mutant
AP-2 complex subunit beta (Homo sapiens), sequence (P63010 whole entry, looked up, the tested form may be a part, one chain of several): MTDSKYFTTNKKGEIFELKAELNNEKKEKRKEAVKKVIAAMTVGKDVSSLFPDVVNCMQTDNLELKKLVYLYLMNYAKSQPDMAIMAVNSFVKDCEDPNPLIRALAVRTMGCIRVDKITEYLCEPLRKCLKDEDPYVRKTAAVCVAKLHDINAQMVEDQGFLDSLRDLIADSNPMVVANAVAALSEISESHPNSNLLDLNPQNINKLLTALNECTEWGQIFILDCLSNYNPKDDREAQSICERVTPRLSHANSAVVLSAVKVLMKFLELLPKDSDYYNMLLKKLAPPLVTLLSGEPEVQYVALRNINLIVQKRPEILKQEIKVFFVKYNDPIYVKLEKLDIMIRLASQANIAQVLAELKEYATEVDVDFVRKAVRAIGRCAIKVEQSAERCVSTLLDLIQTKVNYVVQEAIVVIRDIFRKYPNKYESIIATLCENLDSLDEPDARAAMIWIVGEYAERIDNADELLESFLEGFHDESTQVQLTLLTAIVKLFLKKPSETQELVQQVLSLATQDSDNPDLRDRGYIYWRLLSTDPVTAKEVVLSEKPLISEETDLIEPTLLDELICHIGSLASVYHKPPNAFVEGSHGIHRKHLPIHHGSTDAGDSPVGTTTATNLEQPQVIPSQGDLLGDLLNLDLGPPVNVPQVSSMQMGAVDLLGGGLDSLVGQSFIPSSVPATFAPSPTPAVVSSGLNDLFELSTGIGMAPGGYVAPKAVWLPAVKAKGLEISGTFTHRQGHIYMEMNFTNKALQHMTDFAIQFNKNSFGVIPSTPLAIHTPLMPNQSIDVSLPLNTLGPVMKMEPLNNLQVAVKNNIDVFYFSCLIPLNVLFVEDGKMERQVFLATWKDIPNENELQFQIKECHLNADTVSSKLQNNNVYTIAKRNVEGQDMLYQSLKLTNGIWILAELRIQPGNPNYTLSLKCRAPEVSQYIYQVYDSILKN

[12] = yeast V-ATPase proton transport modulators, S. cerevisiae, pHLuorin, HTS validation (AID 504600; in the data active means response above about 15%;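 further: plate controls were DMSO for no effect and reference compound for full effect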); conditions: S. cerevisiae pHLuorin cytosolic pH, at 10 µM, stronger effect = higher value
[13] = tested on: anti-desmoglein-3 scFv antibody binding to human DSG3; experiment: inhibitors of anti-DSG3 scFv binding to DSG3, pilot screen, biochemical, validation compound set, bead-based, flow cytometry (AID 588368;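 active means binding below the plate cutoff, the plate median minus 3 SD, with a reading above zero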;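 further: signal is the median channel fluorescence of bead-bound GFP antibody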); conditions: Protein G beads, DSG3-Fc, scFv-GFP binding, at 10 µM, stronger effect = lower value
[14] = inhibitors of fungal efflux pumps CDR1, CDR2, MDR1, pilot screen, validation compound set, multiplex, phenotypic (AID 588506;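 active means efflux inhibition above 0.42, the validation set average plus 4 SD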;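 further: Nile Red retained in cells so higher fluorescence means more efflux inhibition; 0 = negative control wells and 1 = enniatin B 25 µM full block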); conditions: S. cerevisiae pump-expressing triplex, Nile Red efflux flow cytometry; at 10 µM; stronger effect = higher value; the pumps come from Candida albicans
[15] = target: ATP-binding cassette sub-family B member 6 (Homo sapiens) (UniProt Q9NP58); experiment: ABCB6 transporter inhibitors, pilot screen, K562-ABCB6 cells, flow cytometry, validation set (AID 588550;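 active means inhibition above the screen-wide mean plus 3 SD, about 51%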;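 further: 0% = DMSO wells and 100% = benzethonium chloride 70 µM positive control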); conditions: K562-ABCB6 porphyrin accumulation, 1 h, at 10 µM, stronger effect = higher value
ATP-binding cassette sub-family B member 6 (Homo sapiens), sequence (Q9NP58 whole entry, looked up): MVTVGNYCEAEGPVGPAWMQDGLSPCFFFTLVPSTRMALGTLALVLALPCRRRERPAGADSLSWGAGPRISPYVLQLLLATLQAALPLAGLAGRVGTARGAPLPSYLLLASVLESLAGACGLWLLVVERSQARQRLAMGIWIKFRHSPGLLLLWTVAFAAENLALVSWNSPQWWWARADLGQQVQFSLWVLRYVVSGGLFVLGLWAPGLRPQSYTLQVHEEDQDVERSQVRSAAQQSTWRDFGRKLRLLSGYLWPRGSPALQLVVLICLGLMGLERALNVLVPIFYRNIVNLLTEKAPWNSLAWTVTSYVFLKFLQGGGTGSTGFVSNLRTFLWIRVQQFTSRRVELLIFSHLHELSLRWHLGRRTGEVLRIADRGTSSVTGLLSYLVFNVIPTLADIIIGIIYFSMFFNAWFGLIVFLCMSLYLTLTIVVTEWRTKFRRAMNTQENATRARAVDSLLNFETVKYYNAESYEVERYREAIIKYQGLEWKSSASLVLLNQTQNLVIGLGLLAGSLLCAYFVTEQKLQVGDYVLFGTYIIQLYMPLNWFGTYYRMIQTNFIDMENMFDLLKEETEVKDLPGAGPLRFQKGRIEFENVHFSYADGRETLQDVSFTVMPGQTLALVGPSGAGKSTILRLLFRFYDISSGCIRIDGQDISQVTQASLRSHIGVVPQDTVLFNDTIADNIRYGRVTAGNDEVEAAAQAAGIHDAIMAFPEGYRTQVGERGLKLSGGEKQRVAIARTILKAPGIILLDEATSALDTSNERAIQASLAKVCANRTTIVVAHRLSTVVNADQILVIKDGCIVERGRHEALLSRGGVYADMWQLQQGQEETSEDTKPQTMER

[16] = promoters of myeloid differentiation in arrested cells, primary screen, cell-based, GFP/MAC1 double positive, flow cytometry, validation set (AID 588685;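 active means differentiation response of at least 50%, scaled between solvent and reference control, from cells with both markers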;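 further: compound exposure lasts four days before antibody staining and flow analysis; 0% = DMSO wells and 100% = 5 µM fulvestrant positive control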); conditions: ER-HoxA9 marrow cells, stronger effect = higher value, normalized: vehicle 0, fulvestrant 100

Cc1ccc(CN2CCN(CCCc3ccccc3)CC2CCO)cc1 (stereo not given)
inactive: percent of DMSO control GFP [1] 103% | GFP response vs DMSO [2] 104% | percent response of DMSO control [3] 106% | GFP response vs DMSO [4] 97.3% | GFP response, % of DMSO [5] 104% | vesicle binding response [6] 219% | inhibition [7] 7.85% | superoxide response (% of plate) [8] 106% | aptamer binding inhibition [9] 1% | response [10] 9.66% | inhibition [11] 30.3% | response [12] -5.49% | binding (% of control) [13] 102% | efflux inhibition (fraction of control) [14] -0.01 | inhibition [15] -8% | differentiation response [16] 10%
62.7%: double positive events [6]

O=C(O)c1cnccn1
65%: double positive events [6]
inactive: percent of DMSO control GFP [1] 103% | GFP response vs DMSO [2] 94.7% | percent response of DMSO control [3] 93.8% | GFP response vs DMSO [4] 108% | GFP response, % of DMSO [5] 106% | vesicle binding response [6] 160% | inhibition [7] 21% | superoxide response (% of plate) [8] 102% | aptamer binding inhibition [9] 4% | response [10] -18.2% | inhibition [11] -5% | response [12] 2.35% | binding (% of control) [13] 104% | efflux inhibition (fraction of control) [14] -0.21 | inhibition [15] 6% | differentiation response [16] -4.99%

COc1ccc(-n2cc(CNCc3cccnc3)c(-c3cccc(F)c3)n2)cc1
64.8%: double positive events [6]
inactive: percent of DMSO control GFP [1] 105% | GFP response vs DMSO [2] 97.2% | percent response of DMSO control [3] 115% | GFP response vs DMSO [4] 110% | GFP response, % of DMSO [5] 99.1% | vesicle binding response [6] 314% | inhibition [7] -4.6% | superoxide response (% of plate) [8] 89.3% | aptamer binding inhibition [9] 0% | response [10] -13.2% | inhibition [11] -5.67% | response [12] -0.1% | binding (% of control) [13] 104% | efflux inhibition (fraction of control) [14] -0.26 | inhibition [15] 20% | differentiation response [16] 4.15%

CCn1c(C)cc2c(c1=O)C(c1ccccc1)C(C(=O)OC)=C(N)O2 (stereo not given)
58.8%: double positive events [6]
inactive: percent of DMSO control GFP [1] 102% | GFP response vs DMSO [2] 105% | percent response of DMSO control [3] 98.3% | GFP response vs DMSO [4] 108% | GFP response, % of DMSO [5] 111% | vesicle binding response [6] 167% | inhibition [7] 18.5% | superoxide response (% of plate) [8] 108% | aptamer binding inhibition [9] 4% | response [10] -32.4% | inhibition [11] 1.11% | response [12] -16.3% | binding (% of control) [13] 102% | efflux inhibition (fraction of control) [14] 0.04 | inhibition [15] 7% | differentiation response [16] 4.86%

CCNC(=S)N1CCN(CCN2C(=O)c3cccc4cccc(c34)C2=O)CC1
63.5%: double positive events [6]
inactive: percent of DMSO control GFP [1] 103% | GFP response vs DMSO [2] 97.7% | percent response of DMSO control [3] 106% | GFP response vs DMSO [4] 95.9% | GFP response, % of DMSO [5] 107% | vesicle binding response [6] 143% | inhibition [7] -26.6% | superoxide response (% of plate) [8] 96.9% | aptamer binding inhibition [9] 0% | response [10] -20.5% | inhibition [11] -15.4% | response [12] 1.54% | binding (% of control) [13] 104% | efflux inhibition (fraction of control) [14] -0.195 | inhibition [15] -13% | differentiation response [16] -8.96%

CCOC(=O)c1cccc(P(C)(C)=O)c1
inactive: percent of DMSO control GFP [1] 103% | GFP response vs DMSO [2] 97.2% | percent response of DMSO control [3] 114% | GFP response vs DMSO [4] 90.1% | GFP response, % of DMSO [5] 104% | vesicle binding response [6] 67.6% | inhibition [7] 5.77% | superoxide response (% of plate) [8] 109% | aptamer binding inhibition [9] 3% | response [10] -6.13% | inhibition [11] -7.26% | response [12] -2.31% | binding (% of control) [13] 95.8% | efflux inhibition (fraction of control) [14] -0.04 | inhibition [15] -7% | differentiation response [16] 6.11%
62%: double positive events [6]

Cc1ccc(C)c(OCCCC(C)(C)C(=O)O)c1
62.8%: double positive events [6]
inactive: percent of DMSO control GFP [1] 98% | GFP response vs DMSO [2] 97.2% | percent response of DMSO control [3] 95.4% | GFP response vs DMSO [4] 122% | GFP response, % of DMSO [5] 89.6% | vesicle binding response [6] 203% | inhibition [7] -0.45% | superoxide response (% of plate) [8] 104% | aptamer binding inhibition [9] 4% | response [10] -7.3% | inhibition [11] -6.6% | response [12] 4.38% | binding (% of control) [13] 96.4% | efflux inhibition (fraction of control) [14] 0.05 | inhibition [15] 10% | differentiation response [16] 6.11%

CC(=O)OC1c2c(ccc3ccc(=O)oc23)OC(C)(C)C1OC(=O)CC(C)C (stereo not given)
64.2%: double positive events [6]
inactive: percent of DMSO control GFP [1] 103% | GFP response vs DMSO [2] 99.3% | percent response of DMSO control [3] 104% | GFP response vs DMSO [4] 98% | GFP response, % of DMSO [5] 94.2% | vesicle binding response [6] 1500% | inhibition [7] 19.3% | superoxide response (% of plate) [8] 90.3% | aptamer binding inhibition [9] 3% | response [10] -25.3% | inhibition [11] 1.97% | response [12] -1.96% | binding (% of control) [13] 100% | efflux inhibition (fraction of control) [14] 0.24 | inhibition [15] 15% | differentiation response [16] -3.67%

Cc1ccc(-c2nnc(-c3ccc4c(c3)OCO4)o2)cc1
inactive: percent of DMSO control GFP [1] 103% | GFP response vs DMSO [2] 106% | percent response of DMSO control [3] 109% | GFP response vs DMSO [4] 121% | GFP response, % of DMSO [5] 115% | vesicle binding response [6] 165% | inhibition [7] -2.82% | superoxide response (% of plate) [8] 98.9% | aptamer binding inhibition [9] -7% | response [10] -16.4% | inhibition [11] 6.09% | response [12] 2.28% | binding (% of control) [13] 99.9% | efflux inhibition (fraction of control) [14] 0.04 | inhibition [15] 2% | differentiation response [16] -0.06%
57.9%: double positive events [6]

Cn1c(=S)n(C)c2ccccc21
61.4%: double positive events [6]
inactive: percent of DMSO control GFP [1] 99.2% | GFP response vs DMSO [2] 104% | percent response of DMSO control [3] 94.4% | GFP response vs DMSO [4] 110% | GFP response, % of DMSO [5] 104% | vesicle binding response [6] 264% | inhibition [7] 16.8% | superoxide response (% of plate) [8] 104% | aptamer binding inhibition [9] 3% | response [10] 25.9% | inhibition [11] 0.89% | response [12] -1.79% | binding (% of control) [13] 105% | efflux inhibition (fraction of control) [14] 0.08 | inhibition [15] 7% | differentiation response [16] -4%
